Laboratory results reported in PMC5892938, “SARNAclust: Semi-automatic detection of RNA protein binding motifs from immunoprecipitation data”.
In all, about 11,000 sequences were measured (“log2 fold change”: median about 0.00022, highest 2% from about 0.34 on). Some of the results follow.

Target: GST-SBP-SLBP (stem-loop binding protein) (Homo sapiens, UniProt Q14493 1-270)
Assay: targeted RNA Bind-n-Seq; RBNS binding buffer: 25 mM Tris pH 7.5, 150 mM KCl, 3 mM MgCl2, 0.1% Tween, 0.5 mg/mL BSA, 1 mM DTT; 27 nM protein, 750 pM RNA pool; temperature not stated; high values mean tight binding
Conditions: protein: recombinant; tags: N-terminal GST and SBP (pGEX6P1-SBP); structured_RNA
Procedure, shortened: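 Read counts per sequence supply the binding signal, defined as the DEseq fold change on a binary-logarithm scale. These counts came from RNA of a designed, T7-transcribed oligo pool at 750 pM that bound 27 nM of GST-SBP-tagged protein, made in Rosetta(DE3) pLysS E. coli and glutathione-purified, in RBNS binding buffer. The bound RNA was reverse transcribed with a 10-nucleotide barcoded primer, PCR-amplified and sequenced on a MiSeq with 200-cycle paired-end reads, then processed with FLASH and HISAT2 and collapsed by barcode.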

For “GGUCACGUCUCAAUCAACUCUAAGGAGGGGGGGAAAACCCCUUUACCCUCAUCAUCAACAGCUCGCAGUCAAG”, which binding signal is on record?
Its binding signal is 0.486 ± 0.425 log2 fold change.

With “GGUCACGUCUCAAUCAACUCUCAGGAGGGGGGGAAAACCCCUUUACCCUCAUCGUCAACAGCUCGCAGUCAAG” as the sequence, how does the binding signal read?
Its binding signal is 0.309 ± 0.421 log2 fold change.

Which binding signal does the source give for “GGUCACGUCUCAAUCAACUCUAAGGAGGGGGGGAAAACCCCUUUACCCUCACACUCAACAGCUCGCAGUCAAG” here?
Its binding signal is 0.396 ± 0.454 log2 fold change.

Which binding signal does the source give for “GGUCACGUCUCAAUCAACUCAACUGAGGGGGGGAAAACCCCUUUACCCUCCACAUCAACAGCUCGCAGUCAAG” here?
The binding signal was 0.388 ± 0.423 log2 fold change.

How did the binding signal turn out when “GGUCACGUCUCAAUCAACUCAACUGAGGGGGGGAAAACCCCUUUACCCUCCAAAUCAACAGCUCGCAGUCAAG” was run?
The binding signal was 0.448 ± 0.446 log2 fold change.

For “GGUCACGUCUCAAUCAACUCUCCAGAGGGGGGGAAAACCCCUUUACCCUCAACAUCAACAGCUCGCAGUCAAG”, which binding signal is on record?
The binding signal was 0.304 ± 0.431 log2 fold change.

“GGUCACGUCUCAAUCAACUCAAUAGAGGGGGGGAAAACCCCUUUACCCUCCCAAUCAACAGCUCGCAGUCAAG” was tested. Which binding signal did it give?
The binding signal was 0.325 ± 0.459 log2 fold change.

For “GGUCACGUCUCAAUCAACUCCCAAGAGGGGGGGAAAACCCCUUUACCCUCACUCUCAACAGCUCGCAGUCAAG”, which binding signal is on record?
Its binding signal is 0.558 ± 0.444 log2 fold change.

Which binding signal does the source give for “GGUCACGUCUCAAUCAACUCCCAAGAGGGGGGGAAAACCCCUUUACCCUCGUAAUCAACAGCUCGCAGUCAAG” here?
The binding signal was 0.444 ± 0.442 log2 fold change.

How did the binding signal turn out when “GGUCACGUCUCAAUCAACUCUUACGAGGGGGGGAAAACCCCUUUGCCCUCAACAUCAACAGCUCGCAGUCAAG” was run?
Its binding signal is 0.326 ± 0.377 log2 fold change.

Which binding signal does the source give for “GGUCACGUCUCAAUCAACUCUUACGAGGGGGGGAAAACCCCUUUGCCCUCAAAUUCAACAGCUCGCAGUCAAG” here?
The binding signal was 0.347 ± 0.395 log2 fold change.

How did the binding signal turn out when “GGUCACGUCUCAAUCAACUCUCACGAGGGGGGGAAAACCCCUUUACCCUCAAAUUCAACAGCUCGCAGUCAAG” was run?
The binding signal was 0.315 ± 0.408 log2 fold change.

Which binding signal does the source give for “GGUCACGUCUCAAUCAACUCUUACGAGGGGGGGAAAACCCCUUUACCCUCAAAUUCAACAGCUCGCAGUCAAG” here?
The binding signal was 0.37 ± 0.399 log2 fold change.

“GGUCACGUCUCAAUCAACUCUUCAGAGGGGGGGAAAACCCCUUUACCCUCCGUUUCAACAGCUCGCAGUCAAG” was tested. Which binding signal did it give?
Its binding signal is 0.44 ± 0.434 log2 fold change.

“GGUCACGUCUCAAUCAACUCUUCAGAGGGGGGGAAAACCCCUUUACCCUCCUAAUCAACAGCUCGCAGUCAAG” was tested. Which binding signal did it give?
The binding signal was 0.368 ± 0.433 log2 fold change.

How did the binding signal turn out when “GGUCACGUCUCAAUCAACUCGUUUUCAGGAGUUUACUCCUGCUUAUUCAACAGCUCGCAGUCAAG” was run?
Its binding signal is 0.329 ± 0.222 log2 fold change.

“GGUCACGUCUCAAUCAACUCACAAGAGGGGGGGAAAACCCCUUUGCCCUCGAUAUCAACAGCUCGCAGUCAAG” was tested. Which binding signal did it give?
Its binding signal is 0.468 ± 0.396 log2 fold change.

With “GGUCACGUCUCAAUCAACUCAAAAGAGGGGGGGAAAACCCCUUUGCCCUCGAUAUCAACAGCUCGCAGUCAAG” as the sequence, how does the binding signal read?
The binding signal was 0.336 ± 0.363 log2 fold change.

With “GGUCACGUCUCAAUCAACUCACAAGAGGGGGGGAAAACCCCUUUGCCCUCCGUAUCAACAGCUCGCAGUCAAG” as the sequence, how does the binding signal read?
Its binding signal is 0.416 ± 0.404 log2 fold change.

“GGUCACGUCUCAAUCAACUCCCACGAGGGGGGGAAAACCCCUUUACCCUCAACCUCAACAGCUCGCAGUCAAG” was tested. Which binding signal did it give?
The binding signal was 0.335 ± 0.423 log2 fold change.

Which binding signal does the source give for “GGUCACGUCUCAAUCAACUCCCACGAGGGGGGGAAAACCCCUUUACCCUCUCAAUCAACAGCUCGCAGUCAAG” here?
Its binding signal is 0.362 ± 0.418 log2 fold change.

Which binding signal does the source give for “GGUCACGUCUCAAUCAACUCCCACGAGGGGGGGAAAACCCCUUUACCCUCACACUCAACAGCUCGCAGUCAAG” here?
Its binding signal is 0.366 ± 0.434 log2 fold change.

Which binding signal does the source give for “GGUCACGUCUCAAUCAACUCAAUCGAGGGGGGGAAAACCCCUUUGCCCUCAUCUUCAACAGCUCGCAGUCAAG” here?
Its binding signal is 0.419 ± 0.432 log2 fold change.

“GGUCACGUCUCAAUCAACUCAAACGAGGGGGGGAAAACCCCUUUGCCCUCAUCUUCAACAGCUCGCAGUCAAG” was tested. Which binding signal did it give?
Its binding signal is 0.58 ± 0.399 log2 fold change.

For “GGUCACGUCUCAAUCAACUCAAUAGAGGGGGGGAAAACCCCUUUACCCUCAAACUCAACAGCUCGCAGUCAAG”, which binding signal is on record?
The binding signal was 0.319 ± 0.424 log2 fold change.

For “GGUCACGUCUCAAUCAACUCCUCAGAGGGGGGGAAAACCCCUUUACCCUCGUCCUCAACAGCUCGCAGUCAAG”, which binding signal is on record?
Its binding signal is 0.382 ± 0.44 log2 fold change.

“GGUCACGUCUCAAUCAACUCCUCAGAGGGGGGGAAAACCCCUUUACCCUCAAUAUCAACAGCUCGCAGUCAAG” was tested. Which binding signal did it give?
The binding signal was 0.394 ± 0.424 log2 fold change.

With “GGUCACGUCUCAAUCAACUCAACAGAGGGGGGGAAAACCCCUUUACCCUCAAUAUCAACAGCUCGCAGUCAAG” as the sequence, how does the binding signal read?
Its binding signal is 0.362 ± 0.427 log2 fold change.

With “GGUCACGUCUCAAUCAACUCCCUCGAGGGGGGGAAAACCCCUUUACCCUCAUUAUCAACAGCUCGCAGUCAAG” as the sequence, how does the binding signal read?
The binding signal was 0.395 ± 0.38 log2 fold change.

With “GGUCACGUCUCAAUCAACUCCCUCGAGGGGGGGAAAACCCCUUUACCCUCAUCGUCAACAGCUCGCAGUCAAG” as the sequence, how does the binding signal read?
The binding signal was 0.532 ± 0.391 log2 fold change.

Which binding signal does the source give for “GGUCACGUCUCAAUCAACUCUAUUCCCAGGGAAAGCCCUGGUAUUCUCAACAGCUCGCAGUCAAG” here?
The binding signal was 0.307 ± 0.273 log2 fold change.

For “GGUCACGUCUCAAUCAACUCUAUCCCCAGGGAAAUCCCUGGUAUAUUCAACAGCUCGCAGUCAAG”, which binding signal is on record?
The binding signal was 0.333 ± 0.304 log2 fold change.

How did the binding signal turn out when “GGUCACGUCUCAAUCAACUCUAUUCCCAGGGAAAGCCCUGGCUAUCUCAACAGCUCGCAGUCAAG” was run?
The binding signal was 0.342 ± 0.296 log2 fold change.

Which binding signal does the source give for “GGUCACGUCUCAAUCAACUCUAUUCCCAGGGAAAGCCCUGGUAUUUUCAACAGCUCGCAGUCAAG” here?
Its binding signal is 0.387 ± 0.281 log2 fold change.

“GGUCACGUCUCAAUCAACUCAAUCCCCAGGGAAAGCCCUGGUAUUCUCAACAGCUCGCAGUCAAG” was tested. Which binding signal did it give?
The binding signal was 0.378 ± 0.274 log2 fold change.

For “GGUCACGUCUCAAUCAACUCUAUCCCCAGGGAAAGCCCUGGUAUAUUCAACAGCUCGCAGUCAAG”, which binding signal is on record?
Its binding signal is 0.366 ± 0.305 log2 fold change.

For “GGUCACGUCUCAAUCAACUCAUCUCCCAGGGAAAACCCUGGUAUAUUCAACAGCUCGCAGUCAAG”, which binding signal is on record?
Its binding signal is 0.374 ± 0.346 log2 fold change.

“GGUCACGUCUCAAUCAACUCUUUUCCCAGGGAAAUCCCUGGCAUACUCAACAGCUCGCAGUCAAG” was tested. Which binding signal did it give?
The binding signal was 0.334 ± 0.22 log2 fold change.

“GGUCACGUCUCAAUCAACUCAAGUCCCAGGGAAAACCCUGGCAAUUUCAACAGCUCGCAGUCAAG” was tested. Which binding signal did it give?
The binding signal was 0.381 ± 0.341 log2 fold change.

How did the binding signal turn out when “GGUCACGUCUCAAUCAACUCAAUCCCCAGGGAAAACCCUGGCUAUUUCAACAGCUCGCAGUCAAG” was run?
The binding signal was 0.338 ± 0.272 log2 fold change.

Which binding signal does the source give for “GGUCACGUCUCAAUCAACUCUUUUUCCAGGGAAACCCCUGGCAUACUCAACAGCUCGCAGUCAAG” here?
Its binding signal is 0.44 ± 0.276 log2 fold change.

“GGUCACGUCUCAAUCAACUCUUCUUCCAGGGAAAUCCCUGGCAUACUCAACAGCUCGCAGUCAAG” was tested. Which binding signal did it give?
The binding signal was 0.399 ± 0.235 log2 fold change.

“GGUCACGUCUCAAUCAACUCAAUCCCCAGGGAAAACCCUGGCAUACUCAACAGCUCGCAGUCAAG” was tested. Which binding signal did it give?
The binding signal was 0.351 ± 0.232 log2 fold change.

With “GGUCACGUCUCAAUCAACUCUAUUCCCAGGGAAAACCCUGGCAUUUUCAACAGCUCGCAGUCAAG” as the sequence, how does the binding signal read?
The binding signal was 0.49 ± 0.262 log2 fold change.

Which binding signal does the source give for “GGUCACGUCUCAAUCAACUCAACUUCCAGGGAAAACCCUGGCAUUUUCAACAGCUCGCAGUCAAG” here?
Its binding signal is 0.305 ± 0.262 log2 fold change.

“GGUCACGUCUCAAUCAACUCUACUCCCAGGGAAAACCCUGGUAAUUUCAACAGCUCGCAGUCAAG” was tested. Which binding signal did it give?
Its binding signal is 0.454 ± 0.318 log2 fold change.

“GGUCACGUCUCAAUCAACUCUAUUCCCAGGGAAACCCCUGGCAUACUCAACAGCUCGCAGUCAAG” was tested. Which binding signal did it give?
Its binding signal is 0.311 ± 0.273 log2 fold change.

For “GGUCACGUCUCAAUCAACUCUUUUUCCAGGGAAACCCCUGGUAUACUCAACAGCUCGCAGUCAAG”, which binding signal is on record?
Its binding signal is 0.445 ± 0.233 log2 fold change.
